# Bioassay records as filed in PubChem BioAssay.
# TDP1 inh: qHTS Assay for Inhibitors of Tyrosyl-DNA Phosphodiesterase (TDP1); recombinant TDP1, AlphaScreen DNA substrate cleavage; Potency, µM (doses to about 130 µM), for inactives: top-dose activity change, negative = inhibition, usual class: inhibitors; 350,000 compounds, 0.28% hits; AID 485290, 2010; further: potency means the concentration at half of the fitted maximal effect; nearly all actives have a fitted effect of over 40% in size
# Target sequence (Q9NUW8 whole entry, looked up): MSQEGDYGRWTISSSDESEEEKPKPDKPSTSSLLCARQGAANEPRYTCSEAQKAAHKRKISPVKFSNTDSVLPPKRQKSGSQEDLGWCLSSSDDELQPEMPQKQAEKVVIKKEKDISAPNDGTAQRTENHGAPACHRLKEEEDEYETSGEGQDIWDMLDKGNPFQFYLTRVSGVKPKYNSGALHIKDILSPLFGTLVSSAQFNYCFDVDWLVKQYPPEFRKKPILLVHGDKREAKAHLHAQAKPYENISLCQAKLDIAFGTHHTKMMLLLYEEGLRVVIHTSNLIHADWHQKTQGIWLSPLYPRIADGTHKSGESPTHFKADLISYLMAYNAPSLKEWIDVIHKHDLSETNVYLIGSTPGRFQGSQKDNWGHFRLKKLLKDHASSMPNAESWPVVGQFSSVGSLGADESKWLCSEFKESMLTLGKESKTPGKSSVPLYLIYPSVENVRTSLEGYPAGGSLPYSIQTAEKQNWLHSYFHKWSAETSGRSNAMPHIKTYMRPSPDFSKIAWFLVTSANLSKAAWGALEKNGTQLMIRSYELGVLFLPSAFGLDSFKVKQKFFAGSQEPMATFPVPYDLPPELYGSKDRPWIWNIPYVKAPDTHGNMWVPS
#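 E. coli-derived human Tdp1, 1 nM final. Cpd preinc 15 min RT; substrate 15 nM final, 5 min RT; AS bead mix 10 ug/ml final, 10 min RT. Signal loss = tyrosine-FITC cleavage. No-enzyme wells = max signal.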
# Giardia killer: Small Molecules that selectively kill Giardia lamblia: qHTS; Giardia lamblia trophozoite viability; activity change, % at 7.66 µM, hits read low; 340,000 compounds, 0.15% hits; AID 540267, 2011; in the data active means activity change below about -80%; inconclusive means between about -30% and that limit;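 further: parasites exposed to compound for two days anaerobically before the ATP read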
#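 Anaerobic 48 hrs incubation at 37 deg C of 100 trophozoites/well with test compounds; ATPLite 1-Step luminescence, 15-30 min RT, reports cellular ATP as viability.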
# TDP1 cell CPT: qHTS for Inhibitors of human tyrosyl-DNA phosphodiesterase 1 (TDP1): qHTS in cells in presence of CPT; chicken DT40 Tdp1-/-;hTDP1 cells + 20 nM CPT, ATP luminescence, 48 h; Potency, µM (titrated, usually from 46.2 µM), without a hit: at the highest dose activity change, negative = growth inhibition, usual class: inhibitors; 420,000 compounds, 12% hits; further: potency means the concentration at half of the fitted maximal effect; nearly all actives have a fitted effect of over 55% in size
#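 Cell growth measured by CellTiter-Glo luminescence after a minimum 48 h, 37 C compound exposure with 20 nM CPT in Tdp1-knockout DT40 cells stably expressing hTDP1, seeded 400/well; qHTS titration format.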
# DT40 TDP1 no CPT: qHTS for Inhibitors of human tyrosyl-DNA phosphodiesterase 1 (TDP1): qHTS in cells in absence of CPT; DT40 Tdp1-/- hTDP1 cells, no CPT, ATP luminescence, 48 h; 420,000 compounds, 15% hits; AID 686978, 2013; Potency, µM (titrated, usually from 46.2 µM), for inactives: at the highest dose activity change, negative = growth inhibition, most hits filed as inhibitors; further: potency means the concentration at half of the fitted maximal effect; nearly all actives have a fitted effect of over 55% in size
#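 No-CPT arm: Tdp1-/-;hTDP1 DT40 cells (400/well) plus compounds, incubated ≥48 hr at 37 °C. Readout CellTiter-Glo luminescence.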
# ELG1 DNA repair: qHTS screen for small molecules that inhibit ELG1-dependent DNA repair in human embryonic kidney (HEK293T) cells expressing luciferase-tagged ELG1 | 330,000 compounds, 2.3% hits | Potency, µM (series often up to 46.1 µM), for inactives: top-dose activity change, negative = inhibition, actives largely listed as inhibitors | HEK293T ELG1-luciferase reporter, luminescence, 16 h; DNA damage induced by 5-fluorouridine | AID 504467, 2011; further: potency means the concentration at half of the fitted maximal effect; nearly all actives have a fitted effect of over 55% in size
#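 Overnight (16 hr) co-exposure of 2,000 cells/well to 5-fluorouridine and compound at 37 °C preceded detection. Luciferase was quantified via ONE-Glo luminescence; loss of signal denotes inhibition.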
# IL-1B inflam inh: qHTS for Inhibitors of Inflammasome Signaling: IL-1-beta AlphaLISA Primary Screen; 360,000 compounds, 4.7% hits; AID 743279, 2014; activity change, % at 57.5 µM; THP-1 LPS/ATP IL-1B secretion, AlphaLISA, 16 h; active compounds read low; in the data active means activity change below about -50%; inconclusive means mostly about -30% to -49%
#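 Secreted IL-1B measured by AlphaLISA bead assay after 16 h compound exposure of THP-1 cells; compounds (final up to 57.5 uM) added 1 h before LPS (250 ng/mL) and ATP (1.25 mM) stimulation; lower signal means less secretion.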
# An asterisk follows results filed as active; i = inactive; ? = inconclusive; . = no result given; [ ] = dose if it differs, or a comment. This is a sample that favours compounds with a hit; in the whole collection about 19% have one here. Unless noted, the call rests on the fitted dose curve; in most records, active means well fitted curve in the direction sought with a large enough effect; inconclusive means small, poorly fitted or top-dose-only effect, or another doubt; inactive means no such curve, though single readings can be large; an effect the other way counts as inactive or inconclusive. On the % scale 0 is the no-effect control and ±100 the full control effect.
SMILES,TDP1 inh,Giardia killer,TDP1 cell CPT,DT40 TDP1 no CPT,ELG1 DNA repair,IL-1B inflam inh
COc1ccc2c(c1)CCc1cnc(-n3ncc(C(=O)N4CCN(CCO)CC4)c3C3CC3)nc1-2,.,.,5.9%,-17.5%,.,.
CCOC(=O)c1sc(Nc2ccc(F)cc2)nc1C,0.0%,5.4,?,?,11.0%,-20.7
COCc1cc(C)nc(N/N=C/c2ccc(-c3ccc(C(=O)O)c(Cl)c3)o2)c1C#N,28.2µM*,.,.,.,5.8%,.
Cc1cccc2c1-c1sc(C(=O)Nc3cccc([N+](=O)[O-])c3C)cc1CO2,-8.0%,32.7,?,23.1µM*,?,-52.3*
NC(c1csc(Nc2ccccn2)n1)c1ccccc1Cl (centres undefined),.,.,?,?,.,2.6
COc1ccc(-c2noc(CN(C(=O)c3ccccc3Cl)C(C)C)n2)cc1,1.2%,.,25.9µM*,18.4µM*,.,.
O=C(Nc1ccc(N2CCN(c3ncccc3C(F)(F)F)CC2)nc1)c1cccs1,10.1%,5.3,18.4µM*,20.6µM*,20.6µM*,-100.5*
COC(=O)c1ccccc1NC(=O)c1cnn2c(C(F)F)cc(C3CC3)nc12,8.7%,11.2,?,14.6µM*,?,-9.2
CCOc1ccc(Nc2nc(-c3cccc(Cl)c3)c3c(n2)-c2ccccc2OC3)cc1,-8.6%,.,-26.6%,?,.,.
Cc1ccc2occ(-c3cc(-c4ccc(Cl)cc4)nc4c3COc3ccccc3-4)c(=O)c2c1,4.5%,.,-0.2%,1.0%,.,.
CCOC(=O)N1CCC(N(CCN(C)C)C(=S)Nc2cccc(Cl)c2)CC1,7.9%,5.5,?,0.8%,-11.3%,-28.5
CCc1nnc(SCc2cccc(F)c2)c2cc3sc(C)cc3n12,0.0%,.,?,?,.,.
COc1ccc(CC(N)c2csc(Nc3nncc4ccccc34)n2)cc1 (centres undefined),.,.,?,18.4µM*,.,0.0
Cc1cccc(-c2nc(SCC(=O)N(C)c3ccccc3)c3c(=O)n(C)c(=O)n(C)c3n2)c1,2.7%,.,?,?,.,.
COc1ccc(C2c3c(-c4ccccc4O)n[nH]c3C(=O)N2Cc2ccco2)cc1OC (centres undefined),12.6%,-6.9,-6.5%,-20.3%,0.0%,?
Cc1cc(C)n(-c2cc(-c3ccccc3)nc(C)n2)n1,0.0%,-9.7,16.4µM*,?,-13.4%,-6.3
C/C(=N\OCC(=O)NC12CC3CC(CC(C3)C1)C2)c1cc2ccccc2o1,0.0%,-6.0,20.6µM*,?,1.1%,-90.7*
Cc1ccc(C)n1-n1cnc2scc(-c3cccs3)c2c1=O,7.0%,-14.5,-7.5%,-10.6%,3.8%,-15.9
O=C(CCN1C(=O)/C(=C/c2cccs2)SC1=S)N1CCCCC1,.,7.0,5.8µM*,7.31µM*,?,-104.0*
CCOC(=O)c1sc2ccccc2c1S(=O)(=O)Nc1ccc(N(C)C)cc1,16.2%,.,?,?,.,.
Nc1cccc(S(=O)(=O)O)c1,14.9%,.,.,.,.,.
O=C(COc1ccc2c(-c3ccccc3)cc(=O)oc2c1)NCCN1CCOCC1,2.7%,8.2,?,-13.6%,-4.1%,47.7
CCOc1ccc(-n2c(SCC(=O)NCc3ccco3)nnc2-c2c[nH]c3ccccc23)cc1,9.8%,-13.8,?,13µM*,?,-29.0
Cc1ccccc1NC(=O)C(=Cc1ccc(C(=O)O)cc1)C(=O)Nc1ccccc1C,5.1%,-5.5,9.2µM*,8.2µM*,11.6µM*,-106.1*
COCCn1c(C)cc(C(=O)CSc2nc3ccccc3c(=O)[nH]2)c1C,-1.1%,-5.4,16.4µM*,14.6µM*,?,8.3
SMILES,TDP1 inh,Giardia killer,TDP1 cell CPT,DT40 TDP1 no CPT,ELG1 DNA repair,IL-1B inflam inh
CC(=O)c1ccc(S(=O)(=O)N2CCNC(=O)C2)cc1,-4.1%,1.5,3.1%,-0.9%,7.6%,10.1
CCc1ccc(OCc2cnc(Cl)s2)cc1,?,?,9.5%,-12.5%,?,-29.7
CCOc1ccc(Nc2nn(-c3ccc(OC(F)(F)F)cc3)nc2C(C)=O)cc1,7.0%,.,-12.3%,-7.5%,.,.
Cc1cc(C)c(NC(=O)CSC2=Nc3ccccc3C3=NC(CC(=O)NCc4cccs4)C(=O)N23)c(C)c1 (centres undefined),-4.3%[12.3 µM],.,?,?,.,.
O=C(CCCSc1nc2ccccc2[nH]1)NC(c1ccccc1)c1ccccc1,2.7%,-14.9,11.6µM*,14.6µM*,?,26.7
CCCCNC(=O)c1nc(C2CCN(S(=O)(=O)c3ccccc3C(F)(F)F)CC2)oc1-c1cccc(C(F)(F)F)c1,.,.,2.2%,-0.5%,.,7.4
COc1cc2ccccc2cc1C(=O)N1CCN(c2nc3c(F)cc(F)cc3s2)CC1,2.6%,.,20.6µM*,8.2µM*,.,.
ClCCn1cnc2c(SCc3ccccc3)ncnc21,.,-25.6,?,1.84µM*,.,-55.5*
Nc1nnnn1CC(=O)N/N=C/c1cc([N+](=O)[O-])ccc1Cl,5.3%,11.2,14.6µM*,10.3µM*,11.8%,6.2
Cc1ccc(Nc2cc(-n3cccn3)ncn2)c(C)c1,5.3%,-7.2,?,?,?,?
CCOc1cc(CNCCSc2nnnn2-c2ccccc2)cc(Cl)c1OC,1.6%,.,?,20.6µM*,.,.
Cc1c2cnn(CC(=O)NCCc3ccccc3)c(=O)c2c(C)n1Cc1ccccc1Cl,7.6%,.,?,?,.,.
COc1cc(OC)cc(-c2c(-c3cccs3)c3cc(-c4cnc(N)nc4)ccc3n2C)c1,2.5%,6.8,23.1µM*,?,-28.6%,-3.9
CC(=O)c1cc(C(=O)Nc2cc(C)cc(C)c2)c2ccccn12,-6.4%,.,?,?,.,.
CCOc1cc(CNCCSc2nnnn2C)cc(Br)c1OCc1ccc(F)cc1,5.3%,8.0,?,?,-19.5%,-87.3*
Cc1ccccc1NC(=O)c1ccc(Cl)c(S(=O)(=O)N2CCCCCC2)c1,0.4%[12.3 µM],.,?,16.4µM*,.,.
